The list is not random: actives were taken first. Their share in the collection is about 9.1%.
M1 ag – agonists of M1 muscarinic receptor; CHO-M1 cells, Fluo-4 calcium fluorescence, agonist mode; hits give high values; B-score at 10 µM; hit rate 3% among 64,000; AID 626;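 active = fluorescence rise, raw or as B-score row- and column-corrected plate score, outside the 99.7% band of its plate's samples, either direction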
Htt clearance – compounds clearing mutant huntingtin protein; HeLa Exon1htt(103Q)mCFP, aggregate imaging; zero = plate's median compound well; inhibition, % at 1.5 µM; hit rate 0.42% among 47,000;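 active = inhibition of aggregate fluorescence above about 70%, also judged a hit by eye on the cell image, limit read from the data, passing the limit was not always enough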;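 also: cells exposed to compound for three days before fixation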
M1 antagonist – blocks the rat M1 muscarinic receptor response to acetylcholine. P08482. CHO-M1 cells, Fluo-4 calcium, ACh EC80 antagonist mode; hits give low values. B-score at 10 µM. hit rate 3.4% among 64,000. AID 628;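 active = calcium fluorescence response, raw or row-and-column corrected B-score, differing from the plate sample mean either way at a set confidence level, mostly lower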
Target sequence (P08482 whole entry, looked up): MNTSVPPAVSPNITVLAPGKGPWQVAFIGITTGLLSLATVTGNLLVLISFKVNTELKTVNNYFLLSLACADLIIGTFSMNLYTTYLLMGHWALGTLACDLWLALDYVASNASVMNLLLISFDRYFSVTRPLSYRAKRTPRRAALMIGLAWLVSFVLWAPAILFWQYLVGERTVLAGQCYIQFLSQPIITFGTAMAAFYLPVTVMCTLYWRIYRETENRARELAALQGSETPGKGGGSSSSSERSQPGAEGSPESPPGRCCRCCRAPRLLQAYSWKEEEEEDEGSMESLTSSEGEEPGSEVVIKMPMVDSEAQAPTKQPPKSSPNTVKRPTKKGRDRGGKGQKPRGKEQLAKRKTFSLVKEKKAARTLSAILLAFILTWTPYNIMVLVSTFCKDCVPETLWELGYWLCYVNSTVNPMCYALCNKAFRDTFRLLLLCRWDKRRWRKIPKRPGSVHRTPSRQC
D1 mod – allosteric modulators of human D1 dopamine receptor; P21728; HEK293 D1, CRE-luciferase, dopamine EC30 potentiation; actives deviate in either direction; B-score at 10 µM; AID 641; hit rate 5.9% among 58,000;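 active = luminescence count or its row- and column-corrected plate score outside the 99.7% band of the plate's sample wells, on either side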
Each line names hits and unclear results; the compound was inactive in the other large screens.

Cc1ccc(-n2c(=O)[nH]c3c(C(N)=O)nc(-c4ccc(C)o4)nc32)cc1	none
CN1C(=O)c2ccc(N3CCCC3)cc2C1=O	M1 ag 13.3 (no result: Htt clearance)
COc1cc(SC)ccc1C(=O)Nc1ccon1	Htt clearance 73.3, M1 antagonist 0.928
Cc1cc2c(cc(C(=O)N3CCC(C(=O)NC4CCCC4)CC3)n2Cc2c(F)cccc2Cl)o1	M1 ag 6.2 (no result: Htt clearance, D1 mod)
CCNc1cc2n(c(=O)n1)CCc1cc(OC)c(OC)cc1-2	none
CCN1CC=C2C(C1)C(c1ccc(Cl)s1)C(C#N)=C(N)C2(C#N)C#N (configuration not stated)	M1 ag 261
CSc1nsc(SCCN2C(=O)c3ccccc3C2=O)n1	M1 antagonist 2.34 (no result: Htt clearance)
COCc1c(C)cc(C)c(/C=N/O)c1C	M1 antagonist 11.8 (no result: Htt clearance)
COc1ccc(NC(=O)c2cc3ccccn3n2)cc1	D1 mod -4.74
COc1ccc(-c2cn3c(C)c(C(=O)Nc4ccncc4)sc3n2)cc1	D1 mod -3.34 (no result: Htt clearance)
Oc1[nH]c2ccccc2c1C=Nc1ccc2c(c1)OCCO2	D1 mod -2.9
Cc1ccc(C(=O)CSc2nnc(-c3ccco3)n2CC2CCCO2)cc1 (configuration not stated)	M1 antagonist 1.94 (no result: D1 mod)
Cc1cc2nc(C3CCN(CC4COc5ccccc5O4)CC3)[nH]c2cc1C (configuration not stated)	none (no result: Htt clearance)
CC1CCCCN1Cc1nc2c(c(=O)n(C)c(=O)n2C)n1Cc1c(F)cccc1Cl (configuration not stated)	none (no result: Htt clearance, D1 mod)
CCOc1ccc(OCC)c(NC(=O)CN(c2ccc(C)cc2)S(=O)(=O)c2c(C)noc2C)c1	D1 mod 4.65
CC(=O)N1CN(Cc2ccccn2)Cc2c1sc1c2CCCC1	Htt clearance 83
CC(Cc1c[nH]c2ccccc12)NC(=O)C1CCCNC1=O (configuration not stated)	Htt clearance 87.0
COc1ccc2[nH]c3c(N4CC(C)OC(C)C4)ncnc3c2c1 (configuration not stated)	none (no result: M1 ag, M1 antagonist, D1 mod)
CC(C)n1c(-c2ccc(N(C)C)cc2)nc2ccccc21	D1 mod -4.62
C=C(C)COc1ccc(-c2nc(N)ncc2-c2ccc(OC)cc2)c(O)c1	D1 mod 3.4
O=c1c2ccccc2nc2c3ccccc3c(N3CCOCC3)nn12	M1 ag 2.82 (no result: Htt clearance)
CC(=O)/C(=C/N(C)C)Sc1ccc(C)cc1	none (no result: M1 ag, M1 antagonist, D1 mod)
COc1ccc(-c2nn3c(-c4cccc(C)c4)nnc3s2)cc1OC	D1 mod 17 (no result: Htt clearance)
COc1ccc(-c2cn3c4c(sc3n2)CCCC4)cc1	D1 mod -4.95
CC(C)Cc1nc(N2CCCCC2)c(C#N)c2c1CCC2	none
COc1ccccc1-c1nnc2sc(-c3ccc(N(C)C)cc3)nn12	D1 mod 7.5 (no result: Htt clearance)
CC(NC(=O)CC1Nc2ccccc2NC1=O)c1ccccc1 (configuration not stated)	none (no result: Htt clearance, D1 mod)
CC(C)Oc1ccc(C2CC(=O)NC3=C2C(=O)CCC3)cc1 (configuration not stated)	D1 mod -5.39
CC(=O)Nc1ccc(N2CCN(Cc3ccccc3F)CC2)cc1	none
COc1ccc(-c2nnnn2CCc2ccccc2)cc1	none
COc1cc(NC(=O)CN2C(=O)c3ccccc3S2(=O)=O)c(OC)cc1Cl	none
Cc1cc(NC(=O)CS(=O)(=O)c2cn(Cc3ccccc3Cl)c3ccccc23)no1	M1 antagonist 3.66 (no result: Htt clearance)
Cc1cccc(Nc2ccccc2C(=O)OCC(=O)NCc2ccco2)c1C	none (no result: M1 ag, M1 antagonist, D1 mod)
CCCC(C(=O)NC1CCCC1)N(Cc1cccs1)C(=O)c1snc(C(N)=O)c1N (configuration not stated)	M1 ag 4.1 (no result: Htt clearance)
CCOC(=O)Cc1csc2nc3sc(C)c(C)c3c(=O)n12	none
CCC(Sc1nnnn1-c1ccccc1)C(=O)NC(C)c1ccccc1 (configuration not stated)	Htt clearance 71
COc1cccc(C(=O)Oc2cc(-c3ccccc3)no2)c1	none (no result: M1 ag, M1 antagonist, D1 mod)
CCOC(=O)c1cccnc1SCC(=O)N(C)c1ccccc1	none
Cc1cc(C)cc(N(CC(=O)N2CCN(Cc3ccccc3)CC2)S(=O)(=O)c2c(C)noc2C)c1	none
CC(C)CCn1c(SCC(=O)c2ccccc2)nc2c1c(=O)[nH]c(=O)n2C	none
CCOC(=O)C1CCN(S(=O)(=O)c2ccc3c4c(cccc24)C(=O)N3)CC1	none (no result: Htt clearance)
COc1cccc(-c2nc(CS(=O)CC(=O)NCc3ccccc3Cl)c(C)o2)c1 (configuration not stated)	Htt clearance inconclusive
O=c1[nH]c(CSc2nnc(NCCCN3CCOCC3)s2)nc2cc(Cl)ccc12	none (no result: Htt clearance)
O=C(Nc1nncs1)c1c(F)c(F)c(F)c(F)c1F	M1 antagonist 1.04 (no result: Htt clearance)
Cc1ccc(-c2c(C)n([O-])c3c([n+]2=O)CCCC3)o1	none (no result: M1 ag, M1 antagonist, D1 mod)
Cc1c(C=O)c2ccccc2n1CC(=O)N1CCc2ccccc2C1	none (no result: M1 ag, M1 antagonist, D1 mod)
COc1cccc(C(=O)N2CCN(C(=O)c3cccs3)CC2)c1OC	none
CCOC(=O)CSc1nc2ccccc2c(=O)n1Cc1ccco1	none (no result: Htt clearance, D1 mod)
CC(NC(=O)c1cccs1)C(c1cccs1)N1CCN(Cc2ccccc2)CC1 (configuration not stated)	D1 mod -2.1
COCCCn1c(SCC(=O)Nc2nnc(C)s2)nnc1-c1ccoc1C	Htt clearance 77.6
COc1ccc(C(C)=O)cc1CSc1nnc(-c2ccc(Cl)cc2)n1-c1ccccc1	none (no result: M1 ag, M1 antagonist, D1 mod)
COc1ccccc1N1CCN(CCOc2c(OC)cccc2OC)CC1	M1 antagonist 2.53 (no result: Htt clearance, D1 mod)
COc1ccc2[nH]c(=O)c(CNc3cccc(C)c3)cc2c1	none (no result: M1 ag, M1 antagonist, D1 mod)
COc1ccc(OC)c(NC(=O)CN(c2ccc(C)cc2)S(=O)(=O)c2c(C)noc2C)c1	D1 mod 4.63 (no result: Htt clearance)
CC(C)(C)c1ccc(C(=O)Nc2cnccn2)cc1	D1 mod -3.4
Cc1ccc(NCc2cccnc2)cc1	none (no result: M1 ag, M1 antagonist, D1 mod)
C=C(Br)Cn1c(CC(C)C)nc2ccccc21	D1 mod -3.3
CCN1CCN(C(c2cccs2)C(C)NC(=O)c2ccco2)CC1 (configuration not stated)	D1 mod -1.4 (no result: Htt clearance)
COc1cc2c(cc1OC)-c1cc(NC3CCCCC3)nc(=O)n1CC2	none (no result: Htt clearance, D1 mod)
O=C(NCc1ccco1)C(c1ccco1)N(Cc1cccs1)C(=O)Cn1nnc2ccccc21 (configuration not stated)	Htt clearance 83.3 (no result: M1 ag, M1 antagonist, D1 mod)
CCN(CC)Cc1c(O)ccc2c([N+](=O)[O-])c(C)n(-c3ccc(OC)cc3)c12	Htt clearance 70.6 (no result: M1 ag, M1 antagonist, D1 mod)
Cn1c(SCC(=O)N2CCN(c3ccccc3)CC2)nnc1-c1cc2ccccc2o1	none
c1ccc(-c2n[nH]c3ccccc23)cc1	none (no result: Htt clearance)
Cc1ccc2nc(SCCC(=O)O)cc(C)c2c1	none (no result: M1 ag, M1 antagonist, D1 mod)
Clc1cccc(-c2nn3c(Cn4cnc5ccccc54)nnc3s2)c1	none (no result: Htt clearance)
N#Cc1cc2c(nc1SCC(O)CS(=O)(=O)Cc1ccccc1)CCCC2 (configuration not stated)	D1 mod -3.55
COc1ccc(C(=O)Nc2ccc(N3CCCC3)cc2)cc1	none (no result: M1 ag, M1 antagonist, D1 mod)
CN(C)C=Nc1ncc2c([nH]c3ccccc32)c1C#N	none
Cc1cc(NC(=O)c2cccc(S(=O)(=O)N3CCOCC3)c2)c2ccccc2n1	none (no result: Htt clearance)
Cc1ccc(S(=O)(=O)N(CC(=O)NCc2ccco2)Cc2ccccc2F)cc1	none
CCC(=O)NC(C)C(c1cccs1)N1CCN(Cc2ccccc2)CC1 (configuration not stated)	none (no result: M1 ag, M1 antagonist, D1 mod)
O=C(Nc1ccc2c(c1)OCO2)C1CCN(S(=O)(=O)Cc2ccccc2)CC1	none (no result: Htt clearance)
Cn1c(=N)c(S(=O)(=O)c2ccc(Cl)cc2)cc2c(=O)n3ccccc3nc21	D1 mod 4.8
CCC(=O)Nc1cc2nn(-c3ccc(OC)cc3)nc2cc1C	D1 mod -5.02 (no result: Htt clearance)
O=C(COC(=O)c1cc[n+]([O-])cc1)NCC12CC3CC(CC(C3)C1)C2	none (no result: M1 ag, M1 antagonist, D1 mod)
O=C(c1cc(-c2cccc(O)c2)on1)N1CCCCC1	D1 mod -4.79 (no result: Htt clearance)
